Test results as given in the OligoGym collection.
Note: reference of the scale not given here.

These sequences were tested against CTLA4 (assay: pooled miR-30 sensor sort-seq; sequence = guide strand). Conditions: shRNA.
Sequence TGGATCAATTACATAAATCTGG has a sensor-assay potency score (higher = more potent) of -0.489. In the case of TAAATCTGGGTTCCGTTGCCTA, the sensor-assay potency score (higher = more potent) is reported as -0.995. TTGCTTTTCACATTCTGGCTCT showed a sensor-assay potency score (higher = more potent) of 0.296. TTTGCTCAAAGAAACAGCTGTG showed a sensor-assay potency score (higher = more potent) of 0.483. For TTGGATAGTGAGGTTCACTTGA, the sensor-assay potency score (higher = more potent) was 0.333. Sequence TTTTGCTCAAAGAAACAGCTGT has a sensor-assay potency score (higher = more potent) of 0.613. With ATCAATTACATAAATCTGGGTT the sensor-assay potency score (higher = more potent) was -0.149. Work on TTACATAAATCTGGGTTCCGTT yielded a sensor-assay potency score (higher = more potent) of -0.355. For TAGCAATTACATAAATCTGGGT, the sensor-assay potency score (higher = more potent) was -0.226. TTGCAGATGTAGAGTCCCGTGT showed a sensor-assay potency score (higher = more potent) of -0.673.

Each sequence was assayed against CTNNAL1 in the same assay as above. Conditions: shRNA.
TTCATTTCCAAATTGACTGAAT showed a sensor-assay potency score (higher = more potent) of 0.0043. TTCATTAAGACTGTGACTGATT was tested, and the sensor-assay potency score (higher = more potent) was 0.0876. In the case of TTGTTTTCTTGCTTTGAGCTTG, the sensor-assay potency score (higher = more potent) is reported as 0.085. With TAGTTGATGAATTAAATCCTGG the sensor-assay potency score (higher = more potent) was -0.667. Work on TTTCTTGATGTTATTATCTGTT yielded a sensor-assay potency score (higher = more potent) of -0.648. For TCGACAGGTCTCAACAAGCTGC, the sensor-assay potency score (higher = more potent) was -0.481. For TTCAGCAGCAGAAATTATCTGT, the sensor-assay potency score (higher = more potent) was 0.229. TTGTAACTGAGACCCATCCGTT gave a sensor-assay potency score (higher = more potent) of -0.457. With TTGTCTTCGTAATACACTTGTC the sensor-assay potency score (higher = more potent) was -0.611. With ATTTTGTCTATCTCCACTCAGA the sensor-assay potency score (higher = more potent) was -0.843. In the case of TTGAACACTGGAAGTAAGCTTT, the sensor-assay potency score (higher = more potent) is reported as 0.00936. With TTATTTGTAACTGAGACCCATC the sensor-assay potency score (higher = more potent) was -0.547.

What follows are sequences tested against CTNNBIP1 in the same assay as above. Conditions: shRNA.
With TCTCCTCCGGACTCTTCCCGGG the sensor-assay potency score (higher = more potent) was -0.954. Sequence ATAGGTGCGCAGGAACTCCTCC has a sensor-assay potency score (higher = more potent) of -0.215. TGGCTGTCAGGTTTGATCCCAT was tested, and the sensor-assay potency score (higher = more potent) was -0.741. In the case of TCGGACCTTCTGCTGAATGTAC, the sensor-assay potency score (higher = more potent) is reported as -1.3. Work on TCTGCTGAATGTACATCTCCTC yielded a sensor-assay potency score (higher = more potent) of -0.574. TTGATATCAGCAGAACACCTGC gave a sensor-assay potency score (higher = more potent) of -0.0972. In the case of ATCTCCTCCGGACTCTTCCCGG, the sensor-assay potency score (higher = more potent) is reported as -1.21. In the case of TTGACCACCCCTGCATAGGTGC, the sensor-assay potency score (higher = more potent) is reported as -1.01. In the case of TGAATGTACATCTCCTCCGGAC, the sensor-assay potency score (higher = more potent) is reported as -0.75. TTCTGCTGAATGTACATCTCCT gave a sensor-assay potency score (higher = more potent) of -0.0119. With TGATCCCATCTTCCGCAGCATG the sensor-assay potency score (higher = more potent) was -1.86. CTGAATGTACATCTCCTCCGGA was tested, and the sensor-assay potency score (higher = more potent) was -0.773.

The sequences below were run against CTNNBL1 in the same assay as above. Conditions: shRNA.
Work on ATCTGTATTATCGTGTCCGAGC yielded a sensor-assay potency score (higher = more potent) of -1.22. Work on TTGTCTGGAAACTTAATCCGCA yielded a sensor-assay potency score (higher = more potent) of -0.219. With TGTATTATCGTGTCCGAGCAAG the sensor-assay potency score (higher = more potent) was -1.35. Work on AAGCACATCGATTCCATCCAGC yielded a sensor-assay potency score (higher = more potent) of -0.642. In the case of TATCGTGTCCGAGCAAGCCGAG, the sensor-assay potency score (higher = more potent) is reported as -1.14.
